These results are taken from PubChem BioAssay (EPA / NIEHS).

Calls of active or inactive are those of the source. The calls were made as follows: active = hit-call score of the fitted dose curve at least 0.9, where 1 is the maximum; inactive = score below 0.9.

Common to all, as to details: mRNA level, 48 h; actives raise or lower the signal
Read-out in test [1]: Bcl-2 (BAD) gene, BAD (gene 572)
Briefly: LTEA_HepaRG_BAD: Life Technologies and Expression Analysis (LTEA) Assay for Bcl-2 (BAD) gene using HepaRG (AID 2283469). The procedure, abridged:
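HepaRG, 48 h exposure, 8-pt half-log curve from 100 uM in 0.5% DMSO, duplicates. Readout: TaqMan qRT-PCR for BAD mRNA, housekeeping-normalised (ACTB/GAPDH/POLR2A); gain or loss fitted against DMSO baseline.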

Read-out in test [2]: Bcl-2 (BAX) gene, BAX (gene 581)
Briefly: LTEA_HepaRG_BAX: Life Technologies and Expression Analysis (LTEA) Assay for Bcl-2 (BAX) gene using HepaRG (AID 2283470). The essentials: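 qRT-PCR read-out of BAX mRNA, normalized to three housekeeping genes, after 48 h chemical exposure of human HepaRG cells in serum-free induction medium; eight-point half-log series, top 100 uM, 0.5% DMSO vehicle; bidirectional fit versus DMSO.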

Read-out in test [3]: adenosine kinase (ADK) gene, ADK (gene 132)
Briefly: LTEA_HepaRG_ADK: Life Technologies and Expression Analysis (LTEA) Assay for adenosine kinase (ADK) gene using HepaRG (AID 2283471). The procedure, abridged:
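ADK expression quantified by qRT-PCR, normalised to three housekeeping genes, after 48 h exposure of HepaRG cells to eight concentrations (top 100 uM, half-log steps, duplicate, 0.5% DMSO). Up- or down-regulation fitted relative to vehicle.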

Read-out in test [4]: Alpha-fetoprotein (AFP) gene, AFP (gene 174)
Briefly: LTEA_HepaRG_AFP: Life Technologies and Expression Analysis (LTEA) Assay for Alpha-fetoprotein (AFP) gene using HepaRG (AID 2283472). The procedure, abridged:
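qRT-PCR (Fluidigm TaqMan) readout of AFP transcript, normalized to three housekeeping genes, fitted bidirectionally against 0.5% DMSO baseline. HepaRG cells received chemicals for 48 h in serum-free induction medium, top concentration 100 uM, half-log steps.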

Read-out in a further test: BCL2L11 (gene 10018)
The experiment in a line: LTEA_HepaRG_BCL2L11: Life Technologies and Expression Analysis (LTEA) Assay for Bcl-2 (BCL2L11) gene using HepaRG (AID 2283473). The procedure, abridged:
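BCL2L11 transcript levels are measured by Fluidigm qRT-PCR, normalized to three housekeeping genes. HepaRG cultures were plated 48 h, then treated 48 h with test chemical (top 100 uM, half-log, 0.5% DMSO vehicle); curves were fitted bidirectionally against DMSO.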

Read-out in test [5]: Apolipoprotein A-V (APOA5) gene, APOA5 (gene 116519)
Briefly: LTEA_HepaRG_APOA5: Life Technologies and Expression Analysis (LTEA) Assay for Apolipoprotein A-V (APOA5) gene using HepaRG (AID 2283474). The essentials:
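APOA5 transcript levels were quantified by qRT-PCR, normalized to three housekeeping genes, after 48 h chemical treatment of HepaRG cells (8 points, 100 uM maximum, half-log steps, 0.5% DMSO). Curves fitted in both directions against vehicle.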

Read-out in test [6]: Apoptosis regulator Bcl-2 (Homo sapiens) (UniProt P10415)
The experiment in a line: LTEA_HepaRG_BCL2: Life Technologies and Expression Analysis (LTEA) Assay for Bcl-2 gene using HepaRG (AID 2283475). The essentials:
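qRT-PCR read-out (Fluidigm TaqMan) of BCL2 transcript, normalised to three housekeeping genes, after 48 h chemical exposure of HepaRG cells; 8-point half-log series, top 100 uM, 0.5% DMSO vehicle. Gain or loss of signal fitted relative to DMSO baseline.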

Read-out in test [7]: Bcl-2 (BID) gene, BID (gene 637)
Briefly: LTEA_HepaRG_BID: Life Technologies and Expression Analysis (LTEA) Assay for Bcl-2 (BID) gene using HepaRG (AID 2283476). The essentials: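 HepaRG, 48 h exposure, 8-pt half-log series, top 100 uM, 0.5% DMSO vehicle, duplicates. Readout: BID mRNA by TaqMan qRT-PCR; housekeeping-normalized; bidirectional curve fit vs DMSO baseline.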

Read-out in a further test: Caspase-3 (Homo sapiens) (UniProt P42574)
The experiment in a line: LTEA_HepaRG_CASP3: Life Technologies and Expression Analysis (LTEA) Assay for cysteine-aspartic acid protease (CASP3) using HepaRG (AID 2283477). The essentials: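 Expression of CASP3 was quantified by TaqMan qRT-PCR against three housekeeping genes (ACTB, GAPDH, POLR2A), bidirectionally versus 0.5% DMSO. HepaRG cultures received compounds in duplicate, top 100 uM with half-log steps, for 48 h in serum-free induction medium.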

Read-out in test [8]: Cytochrome P450 (CYP24A1), CYP24A1 (gene 1591)
Briefly: LTEA_HepaRG_CYP24A1: Life Technologies and Expression Analysis (LTEA) Assay for Cytochrome P450 (CYP24A1) using HepaRG (AID 2283478). The procedure, abridged:
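mRNA of CYP24A1 quantified by TaqMan qRT-PCR (ACTB/GAPDH/POLR2A normalization) after 48 h chemical exposure of HepaRG cells, top concentration 100 uM, half-log steps, 0.5% DMSO vehicle, duplicates. Curves fitted bidirectionally against DMSO baseline.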

Read-out in test [9]: Cytochrome P450 (CYP1A2), CYP1A2 (gene 1544)
Briefly: LTEA_HepaRG_CYP1A2: Life Technologies and Expression Analysis (LTEA) Assay for Cytochrome P450 (CYP1A2) using HepaRG (AID 2283479). The procedure, abridged: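 CYP1A2 transcript measured by TaqMan qRT-PCR against three housekeeping genes after 48-hour chemical exposure of HepaRG cells. Eight-point half-log series topping at 100 uM in 0.5% DMSO, duplicates; gain or loss fitted relative to vehicle.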

Read-out in test [10]: cysteine-aspartic acid protease (CASP8), CASP8 (gene 841)
Briefly: LTEA_HepaRG_CASP8: Life Technologies and Expression Analysis (LTEA) Assay for cysteine-aspartic acid protease (CASP8) using HepaRG (AID 2283480). The essentials: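 qRT-PCR readout of CASP8 mRNA, normalized to three housekeeping genes, after 48 h chemical exposure of HepaRG cells; 8-point half-log series, top 100 uM, 0.5% DMSO vehicle. Bidirectional curve fitting against DMSO baseline.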

Read-out in test [11]: Cytochrome P450 (CYP2B6), CYP2B6 (gene 1555)
The experiment in a line: LTEA_HepaRG_CYP2B6: Life Technologies and Expression Analysis (LTEA) Assay for Cytochrome P450 (CYP2B6) using HepaRG (AID 2283481). The procedure, abridged:
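CYP2B6 transcript level quantified by qRT-PCR against three housekeeping genes, fitted bidirectionally relative to DMSO. HepaRG cultures received chemicals for 48 h, 8-point half-log series from 100 uM in 0.5% DMSO, duplicate wells, serum-free induction medium.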

Read-out in test [12]: Cytochrome P450 2C19 (Homo sapiens) (UniProt P33261)
The experiment in a line: LTEA_HepaRG_CYP2C19: Life Technologies and Expression Analysis (LTEA) Assay for CYP2C19 using HepaRG (AID 2283482). The procedure, abridged: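 CYP2C19 transcript levels by qRT-PCR, normalized to three housekeeping genes, in HepaRG cells after 48 h chemical exposure. Eight-point half-log series topping at 100 uM, 0.5% DMSO vehicle. Increases and decreases both fitted against DMSO.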

Read-out in a further test: CYP2C8 (gene 1558)
The experiment in a line: LTEA_HepaRG_CYP2C8: Life Technologies and Expression Analysis (LTEA) Assay for CYP2C8 using HepaRG (AID 2283483). The essentials: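 HepaRG (human liver line), 48 h chemical exposure, 8-pt half-log series from 100 uM, 0.5% DMSO vehicle. Readout: CYP2C8 transcript by qRT-PCR, housekeeping-normalized. Bidirectional fit vs DMSO baseline.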

Read-out in the next test: CYP2C9 (gene 1559)
The experiment in a line: LTEA_HepaRG_CYP2C9: Life Technologies and Expression Analysis (LTEA) Assay for CYP2C9 using HepaRG (AID 2283484). The procedure, abridged: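 HepaRG, 48 h dosing, 8-pt half-log series, top 100 uM, 0.5% DMSO vehicle. Read-out: CYP2C9 transcript by TaqMan qRT-PCR, housekeeping-normalized (ACTB/GAPDH/POLR2A). Gain or loss fitted vs DMSO baseline.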

Read-out in a further test: CYP2E1 (gene 1571)
The experiment in a line: LTEA_HepaRG_CYP2E1: Life Technologies and Expression Analysis (LTEA) Assay for CYP2E1 using HepaRG (AID 2283485). The procedure, abridged:
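CYP2E1 transcript was measured by TaqMan qRT-PCR in human HepaRG cultures after 48 h chemical exposure (top 100 uM, half-log steps, 0.5% DMSO vehicle). Housekeeping-gene normalization; gain or loss fitted relative to DMSO baseline.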

Read-out in another test: CYP4A11 (gene 1579)
The experiment in a line: LTEA_HepaRG_CYP4A11: Life Technologies and Expression Analysis (LTEA) Assay for CYP4A11 using HepaRG (AID 2283486). The essentials:
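Readout is CYP4A11 transcript level by qRT-PCR, normalized to three housekeeping genes and fitted bidirectionally against 0.5% DMSO. Human HepaRG cells were treated 48 h, in duplicate, with an 8-point half-log series topping at 100 uM.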

Read-out in test [13]: DNA damage-inducible transcript 3 (DDIT3), DDIT3 (gene 1649)
The experiment in a line: LTEA_HepaRG_DDIT3: Life Technologies and Expression Analysis (LTEA) Assay for DNA damage-inducible transcript 3 (DDIT3) using HepaRG (AID 2283488). The essentials:
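qRT-PCR readout (Fluidigm TaqMan), housekeeping-normalized to ACTB, GAPDH, POLR2A. HepaRG cells, 48 h exposure, 8-point half-log series from 100 uM in 0.5% DMSO, duplicates. Gain or loss of signal fitted against DMSO baseline.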

Read-out in test [14]: Cytochrome P450 3A4 (Homo sapiens) (UniProt P08684)
The experiment in a line: LTEA_HepaRG_CYP3A4: Life Technologies and Expression Analysis (LTEA) Assay for CYP3A4 using HepaRG (AID 2283487). The procedure, abridged: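 Differentiated HepaRG cells, plated 48 h, then dosed 48 h in serum-free induction medium with 0.5% DMSO, 8 half-log concentrations up to 100 uM, duplicate. CYP3A4 mRNA by qRT-PCR, normalized to ACTB/GAPDH/POLR2A; bidirectional fit versus DMSO.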

Apoptosis regulator Bcl-2 (Homo sapiens), sequence (P10415 whole entry, looked up): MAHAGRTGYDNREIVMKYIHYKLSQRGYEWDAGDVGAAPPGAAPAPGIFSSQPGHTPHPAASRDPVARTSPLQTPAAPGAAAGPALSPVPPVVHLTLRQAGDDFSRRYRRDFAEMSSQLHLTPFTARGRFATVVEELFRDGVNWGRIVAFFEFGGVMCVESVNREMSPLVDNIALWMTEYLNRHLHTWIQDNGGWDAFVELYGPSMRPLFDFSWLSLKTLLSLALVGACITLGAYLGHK
Caspase-3 (Homo sapiens), sequence (P42574 whole entry, looked up): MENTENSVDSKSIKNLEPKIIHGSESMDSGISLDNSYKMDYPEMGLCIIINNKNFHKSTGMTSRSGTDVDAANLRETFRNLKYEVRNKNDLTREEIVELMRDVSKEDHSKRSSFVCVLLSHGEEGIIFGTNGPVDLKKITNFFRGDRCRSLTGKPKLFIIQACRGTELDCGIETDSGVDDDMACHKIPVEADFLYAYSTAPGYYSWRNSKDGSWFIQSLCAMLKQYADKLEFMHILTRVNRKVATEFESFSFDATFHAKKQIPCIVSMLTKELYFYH
Cytochrome P450 2C19 (Homo sapiens), sequence (P33261 whole entry, looked up): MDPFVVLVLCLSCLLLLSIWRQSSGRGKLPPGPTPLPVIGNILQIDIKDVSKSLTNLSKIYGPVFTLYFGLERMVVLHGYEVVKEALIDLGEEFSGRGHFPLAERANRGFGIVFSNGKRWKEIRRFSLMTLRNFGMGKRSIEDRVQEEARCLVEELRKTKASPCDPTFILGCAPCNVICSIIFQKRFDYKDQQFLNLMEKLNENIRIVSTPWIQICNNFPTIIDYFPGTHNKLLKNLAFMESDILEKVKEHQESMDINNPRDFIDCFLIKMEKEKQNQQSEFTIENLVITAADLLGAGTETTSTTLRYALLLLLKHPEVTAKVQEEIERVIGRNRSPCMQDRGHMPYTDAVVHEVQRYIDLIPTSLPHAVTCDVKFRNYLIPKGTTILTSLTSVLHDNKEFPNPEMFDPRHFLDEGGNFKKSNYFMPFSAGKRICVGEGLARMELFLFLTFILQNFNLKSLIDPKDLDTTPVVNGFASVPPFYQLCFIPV
Cytochrome P450 3A4 (Homo sapiens), sequence (P08684 whole entry, looked up): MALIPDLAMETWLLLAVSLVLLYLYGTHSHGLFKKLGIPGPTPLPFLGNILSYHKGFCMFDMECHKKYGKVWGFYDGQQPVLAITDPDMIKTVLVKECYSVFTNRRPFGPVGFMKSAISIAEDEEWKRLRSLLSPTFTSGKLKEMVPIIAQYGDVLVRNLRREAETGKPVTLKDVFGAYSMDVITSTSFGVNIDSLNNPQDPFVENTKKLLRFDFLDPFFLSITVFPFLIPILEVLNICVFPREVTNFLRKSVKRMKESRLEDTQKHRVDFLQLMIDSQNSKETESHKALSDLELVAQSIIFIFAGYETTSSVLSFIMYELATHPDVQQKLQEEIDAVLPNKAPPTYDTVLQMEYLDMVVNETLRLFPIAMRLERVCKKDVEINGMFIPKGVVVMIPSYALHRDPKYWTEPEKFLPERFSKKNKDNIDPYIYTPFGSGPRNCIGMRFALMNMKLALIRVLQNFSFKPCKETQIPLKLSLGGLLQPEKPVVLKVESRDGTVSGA

What is called AC50 is the concentration giving half of the maximal activity seen. Consider `CNCc1cc(F)ccc1Oc1ccc(Cl)c(Cl)c1`, for which the outcome (in test [1]; in [2]; in [3]; in test [4]; with BCL2L11 (gene 10018); in [5]) was inactive. Also, the outcome (in test [7]; with Caspase-3 (Homo sapiens); in [8]; in [9]; in test [10]; in test [11]) was inactive. Further, the call in the test with CYP2C8 (gene 1558) was inactive. Also, the concentration at half-maximal activity (AC50) was 88.3 µM (active) in test [6]; 94 µM (active) in [12]; 92.6 µM (active) with CYP2C9 (gene 1559); 73.8 µM (active) in the test with CYP2E1 (gene 1571); 75.5 µM (active) in the test with CYP4A11 (gene 1579); 77 µM (active) in test [13].

Regarding `Nc1ccccc1N`, the outcome (in [1]; in [6]; in test [7]; with Caspase-3 (Homo sapiens); in [8]; in test [10]) was inactive. In addition, in test [13], the result was inactive. Also, the AC50 in test [2] was 40.6 µM (active); in test [3], 85.7 µM (active); in [4], 72 µM (active); in the test with BCL2L11 (gene 10018), 50 µM (active); in [5], 58.2 µM (active); in test [9], 2.19 µM (active). The AC50 was 69 µM (active) in test [11]; 71.8 µM (active) in test [12]; 78.3 µM (active) with CYP2C8 (gene 1558); 73.1 µM (active) with CYP2E1 (gene 1571); 66.5 µM (active) with CYP4A11 (gene 1579).

On to `O=C(O)Cc1ccccc1Nc1c(Cl)cccc1Cl`, for which the outcome (in [1]; in test [2]; in test [3]; with BCL2L11 (gene 10018); in test [5]; in [6]) was inactive. In addition, the call (in test [7]; with Caspase-3 (Homo sapiens); in test [8]; in test [10]; with CYP2C8 (gene 1558); with CYP2C9 (gene 1559)) was inactive. Besides, the result (in the test with CYP4A11 (gene 1579); in test [13]) was inactive. Also, the AC50 in [4] was 19.7 µM (active); in test [9], 2.69 µM (active); in [12] it was 5.86 µM (active); with CYP2E1 (gene 1571), 11.8 µM (active).

As to `COC(=O)c1ccc(O)cc1`, the outcome (in test [1]; in test [2]; in test [3]; in test [4]; in the test with BCL2L11 (gene 10018); in test [5]) was inactive. Besides, the compound was classed as inactive (in test [6]; in test [7]; in the test with Caspase-3 (Homo sapiens); in test [8]; in [9]; in test [10]). The call (in test [12]; in the test with CYP2C8 (gene 1558); in the test with CYP2E1 (gene 1571); in the test with CYP4A11 (gene 1579); in test [14]; in test [13]) was inactive.
